The results in this text go back to PubChem BioAssay.

The structures appear in SMILES notation. Activity calls are given as the source filed them.

The nature of experiment [1]: optical density shifts of acrAB sulA E. coli – strain DRC41, OD650, 48 h, E. coli filamentation inducer project, primary screen (AID 1152).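 Also: E. coli MC1000 strain DRC41 lacking acrAB efflux pump and sulA.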 As to conditions: higher = more signal, called active from +8 up or from −8 down.
Experiment [2] is described as follows: probe aLefty1 binding on compound microarray – biochemical, small-molecule microarray, 635/667 nm fluorescence, primary screen (AID 1153).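 Also: score merges spot fluorescence with signal-to-noise ratio from the scanned slide images.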 As to conditions: higher = more signal.
A short description of experiment [3]: plasmodial surface anion channel blockers, osmotic lysis – cell-based, P. falciparum Indochina, OD700, 1 h, primary screen (AID 1154). As to conditions: P. falciparum Indochina infected RBC osmotic lysis, higher = more signal, called active from +8 up or from −8 down.
Experiment [4] in a line: plasmodial surface anion channel blockers, osmotic lysis – cell-based, P. falciparum Indochina, OD700, 2 h, primary screen (AID 1155).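 Also: lysis reports solute entry through the parasite surface anion channel PSAC.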 As to conditions: P. falciparum Indochina infected erythrocytes, higher = more signal, called active from +8 up or from −8 down.
Experiment [5] in a line: changes in parasitized red cell lysis, either direction – P. falciparum Indochina, OD700, 3 h, PSAC antagonist project, primary screen (AID 1156). As to conditions: P. falciparum-infected erythrocytes, osmotic lysis, higher = more signal, called active from +8 up or from −8 down.
Experiment [6] in a line: plasmodial surface anion channel blockers, osmotic lysis – cell-based, P. falciparum Indochina, OD700, 18 h, primary screen (AID 1157). As to conditions: P. falciparum Indochina infected erythrocytes, osmotic lysis OD700, 18 h; higher = more signal, called active from +8 up or from −8 down.
The nature of experiment [7]: S6 kinase pathway phospho-S6 level changes – cell-based, A549, cytoblot, luminescence, serum-stimulated, primary screen (AID 1158).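 Also: serum-stimulated A549 lung adenocarcinoma cells; signal is phosphorylated S6 detected by cytoblot immunostaining with HRP secondary.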 As to conditions: 5 h, higher = more signal.
The target in experiment [8] is NADPH oxidase 2 (Homo sapiens) (UniProt P04839). Put plainly: compounds shifting NOX2 Amplex Red fluorescence – cell-based, HEK293-NOX2, PMA-stimulated, NOX inhibitor project, primary screen (AID 1159). Also: test concentration not given here. As to conditions: 45 min, higher = more signal, called active from +8 up or from −8 down.
For experiment [9], the target named is NADPH oxidase 4 (Homo sapiens) (UniProt Q9NPH5). As to the kind of experiment: compounds shifting NOX4 Amplex Red fluorescence – cell-based, HEK293-NOX4, tetracycline-induced, NOX inhibitor project, primary screen (AID 1160). As to conditions: HEK293-NOX4, Amplex Red H2O2 fluorescence, 45 min; higher = more signal, called active from +8 up or from −8 down.
Experiment [10] has as its target NADPH oxidase 5 (Homo sapiens) (UniProt Q96PH1). Put plainly: compounds shifting NOX5 Amplex Red fluorescence – cell-based, HEK293-NOX5, NOX inhibitor project, primary screen (AID 1161). As to conditions: HEK293-NOX5, ionomycin, 45 min, higher = more signal.

Chain of NADPH oxidase 5 (Homo sapiens) (Q96PH1 whole entry, looked up): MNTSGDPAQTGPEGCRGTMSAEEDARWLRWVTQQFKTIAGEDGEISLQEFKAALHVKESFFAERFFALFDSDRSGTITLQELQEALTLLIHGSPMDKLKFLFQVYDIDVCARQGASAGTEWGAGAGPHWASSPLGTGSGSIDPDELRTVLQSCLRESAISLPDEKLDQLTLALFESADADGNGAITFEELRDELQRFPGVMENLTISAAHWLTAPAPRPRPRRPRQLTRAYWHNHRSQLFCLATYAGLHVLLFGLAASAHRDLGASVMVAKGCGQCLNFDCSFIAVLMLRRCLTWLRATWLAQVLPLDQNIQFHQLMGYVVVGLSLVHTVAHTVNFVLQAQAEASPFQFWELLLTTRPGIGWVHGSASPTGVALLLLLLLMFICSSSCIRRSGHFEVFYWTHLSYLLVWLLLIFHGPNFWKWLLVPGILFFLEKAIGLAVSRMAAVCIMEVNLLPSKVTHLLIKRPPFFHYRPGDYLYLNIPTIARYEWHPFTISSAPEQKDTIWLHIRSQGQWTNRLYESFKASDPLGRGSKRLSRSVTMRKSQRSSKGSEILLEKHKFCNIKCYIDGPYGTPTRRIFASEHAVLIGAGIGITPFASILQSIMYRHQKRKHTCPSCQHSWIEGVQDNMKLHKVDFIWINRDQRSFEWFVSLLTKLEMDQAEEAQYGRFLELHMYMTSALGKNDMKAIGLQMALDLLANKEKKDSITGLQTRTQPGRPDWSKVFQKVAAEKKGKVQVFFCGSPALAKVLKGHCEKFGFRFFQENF
Chain of NADPH oxidase 4 (Homo sapiens) (Q9NPH5 whole entry, looked up): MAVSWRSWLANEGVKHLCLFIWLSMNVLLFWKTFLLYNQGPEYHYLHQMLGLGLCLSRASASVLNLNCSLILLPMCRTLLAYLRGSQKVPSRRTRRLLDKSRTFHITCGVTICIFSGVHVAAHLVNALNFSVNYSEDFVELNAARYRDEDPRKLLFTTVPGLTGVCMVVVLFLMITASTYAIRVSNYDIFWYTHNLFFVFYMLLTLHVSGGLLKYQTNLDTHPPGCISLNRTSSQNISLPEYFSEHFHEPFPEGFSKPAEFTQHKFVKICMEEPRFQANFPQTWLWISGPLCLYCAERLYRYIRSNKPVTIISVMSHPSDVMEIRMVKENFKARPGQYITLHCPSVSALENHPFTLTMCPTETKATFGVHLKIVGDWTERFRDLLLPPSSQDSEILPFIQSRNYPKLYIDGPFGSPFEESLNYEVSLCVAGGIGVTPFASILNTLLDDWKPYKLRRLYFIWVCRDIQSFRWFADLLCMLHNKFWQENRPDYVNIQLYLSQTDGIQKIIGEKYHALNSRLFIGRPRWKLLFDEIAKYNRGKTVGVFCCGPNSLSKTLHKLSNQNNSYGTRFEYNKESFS
Chain of NADPH oxidase 2 (Homo sapiens) (P04839 whole entry, looked up): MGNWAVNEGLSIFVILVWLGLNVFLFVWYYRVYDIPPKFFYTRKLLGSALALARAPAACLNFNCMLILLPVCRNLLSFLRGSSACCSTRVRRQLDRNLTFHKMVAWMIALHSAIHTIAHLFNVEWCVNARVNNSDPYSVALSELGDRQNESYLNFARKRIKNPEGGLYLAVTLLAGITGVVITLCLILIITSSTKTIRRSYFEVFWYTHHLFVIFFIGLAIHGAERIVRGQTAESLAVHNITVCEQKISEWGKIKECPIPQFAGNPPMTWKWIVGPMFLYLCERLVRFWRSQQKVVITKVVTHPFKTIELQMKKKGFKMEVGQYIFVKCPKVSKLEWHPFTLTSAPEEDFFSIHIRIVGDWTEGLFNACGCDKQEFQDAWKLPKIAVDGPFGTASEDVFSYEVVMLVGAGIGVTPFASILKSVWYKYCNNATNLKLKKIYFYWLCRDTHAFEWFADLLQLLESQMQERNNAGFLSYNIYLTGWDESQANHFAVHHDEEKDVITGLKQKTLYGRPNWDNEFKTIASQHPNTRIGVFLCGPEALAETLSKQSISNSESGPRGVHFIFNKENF

Consider `CCCCCCCCCCC(O)C1C=CC2C(=O)N(C)C(=O)C2N1NC(=O)OC(C)(C)C` (stereo not given), for which the z-score in experiment [1] is -3.07 (inactive); in experiment [3], 8.95 (active); in experiment [4], 2.45 (inactive); in [5], -1.28 (inactive); in [6], 1.81 (inactive); in experiment [7] it was -1.36. The z-score in experiment [8] is -0.67 (inactive); in experiment [9] it was -7.78 (inactive); in [10], -3.78. In experiment [2], this compound gave a composite z-score of -0.239.
On to `O=C1C[C@@](C(=O)NCCN2CCOCC2)(c2ccc([N+](=O)[O-])cc2)[C@@H](c2ccc(CO)cc2I)N1C1CCCCC1`, for which the z-score in experiment [1] is 0.82 (inactive); in [3] it was 15.3 (active); in [4] it was 1.59 (inactive); in experiment [5], 2.94 (inactive); in experiment [6], -0.168 (inactive); in experiment [7], 0.452. Moreover, the z-score is 2.1 (inactive) in experiment [8], -1.09 (inactive) in experiment [9] and -1.5 in experiment [10]. The composite z-score in [2] came out at 0.0688.
For the compound `COCCOC(=O)N1C(=O)[C@@]2(c3cc(C#CC4=CCCCC4)ccc31)[C@H](c1ccc(OCCO)cc1)N1[C@H](c3ccccc3)[C@H](c3ccccc3)OC(=O)[C@H]1[C@@H]2C(=O)NC[C@H](O)c1ccccc1`, the z-score in experiment [1] is -0.149 (inactive); in experiment [3], 2.35 (inactive); in experiment [4] it was 1.31 (inactive); in experiment [5], -0.352 (inactive); in experiment [6], 0.482 (inactive); in [7] it was 0.245. The z-score in experiment [8] was 1.36 (inactive); in experiment [9], 0.849 (inactive); in [10], 1.44. This compound also yielded a composite z-score in experiment [2] of 1.43.
As to `CC(C)(C)OC(=O)CC[C@@]1(C(=O)NCc2ccccc2)N=C(c2ccc(OCCCO)cc2)O[C@@H]1c1ccccc1N=[N+]=[N-]`, the z-score is 0.775 (inactive) in experiment [1]; 33.2 (active) in experiment [3]; 30 (active) in [4]; 4.99 (inactive) in [5]; 6.74 (inactive) in experiment [6]; 0.787 in experiment [7]. In addition, the z-score in experiment [8] is -1.8 (inactive); in experiment [9], 0.457 (inactive); in experiment [10], -1.86. Also, the composite z-score in experiment [2] is 0.347.
With `O=C1O[C@H](c2ccccc2)[C@H](c2ccccc2)N2[C@H]1[C@@H](C(=O)Nc1nc3ccccc3s1)[C@]1(C(=O)Nc3ccc(C#CCCO)cc31)[C@H]2c1ccc(O)cc1`, the z-score is -0.742 (inactive) in experiment [1]; 0.402 (inactive) in experiment [3]; 1.05 (inactive) in experiment [4]; -5.42 (inactive) in experiment [5]; 1.23 (inactive) in experiment [6]; -0.263 in experiment [7]. Besides, the z-score in [8] is 1.08 (inactive); in experiment [9], 0.38 (inactive); in experiment [10], -0.901. This compound also returned a composite z-score in experiment [2] of 0.026.
On to `COc1ccc(CCNC(=O)[C@@]2(Sc3ccc(C)cc3)CC(=O)N(C3Cc4ccccc4C3)[C@@H]2c2ccc(CO)cc2)cc1`, for which the z-score in experiment [1] is -0.336 (inactive); in experiment [3] it was 4.53 (inactive); in experiment [4], -0.205 (inactive); in experiment [5], -0.0174 (inactive); in experiment [6], -0.874 (inactive); in experiment [7] it was 1.66. Moreover, the z-score in [8] was -2.19 (inactive); in experiment [9] it was -1.05 (inactive); in experiment [10], -4.9. The composite z-score in experiment [2] amounted to 0.366.
With `CCCNC(=O)[C@@H]1c2ccccc2C(=O)N(C(C)C)[C@H]1c1ccc(CO)cc1`, the z-score was 0.737 (inactive) in [1]; 1.67 (inactive) in experiment [3]; -0.1 (inactive) in [4]; 0.21 (inactive) in experiment [5]; -0.21 (inactive) in experiment [6]; -0.0878 in [7]. The z-score was 0.162 (inactive) in experiment [8], 0.514 (inactive) in experiment [9] and -0.0547 in [10]. The same compound had a composite z-score in [2] of 0.202.
`COCCOC(=O)N1C(=O)[C@@]2(c3cc(C#CC4(O)CCCCCC4)ccc31)[C@H](c1ccc(O)cc1)N1[C@H](c3ccccc3)[C@H](c3ccccc3)OC(=O)[C@H]1[C@@H]2C(=O)NC[C@H](O)c1ccccc1`: the z-score in experiment [1] was -0.686 (inactive); in experiment [3], 1.14 (inactive); in [4], 0.487 (inactive); in experiment [5], -1.17 (inactive); in [6], 0.196 (inactive); in experiment [7] it was 0.101. Further, the z-score was 1.97 (inactive) in experiment [8], 0.895 (inactive) in [9] and 1.2 in experiment [10]. Moreover, in [2], the composite z-score was determined as 0.405.
As to `CN1C(=O)C2C=CC(C(O)C#Cc3ccccc3)N(Nc3ccccc3)C2C1=O` (stereo not given), the z-score in experiment [1] is -0.877 (inactive); in experiment [3], 1.07 (inactive); in [4] it was 0.783 (inactive); in [5], 0.0989 (inactive); in experiment [6], 1.12 (inactive); in [7], -1.19. Moreover, the z-score in [8] is -1.22 (inactive); in [9], -4.71 (inactive); in experiment [10], -1.8. In experiment [2], the composite z-score is 0.545.
Turning to `COCCOC(=O)N1C(=O)[C@@]2(c3cc(C#CCCO)ccc31)[C@H](c1ccccc1OCCO)N1[C@H](c3ccccc3)[C@H](c3ccccc3)OC(=O)[C@H]1[C@@H]2C(=O)Nc1nc2ccccc2s1`, the z-score was -0.395 (inactive) in experiment [1]; 13.1 (active) in experiment [3]; 3.36 (inactive) in experiment [4]; 0.621 (inactive) in experiment [5]; 1.66 (inactive) in [6]; -0.202 in experiment [7]. Further, the z-score was 1.18 (inactive) in [8], 0.781 (inactive) in experiment [9] and 1.53 in experiment [10]. Also, the composite z-score in experiment [2] was 0.241.
Turning to `CCOC(=O)C[C@H]1[C@H](OC(=O)c2ccccc2-c2ccccc2)[C@@H](NC(=O)c2ccc(-c3ccccc3)cc2)c2cc(OCCCO)ccc2N1C(=O)c1ccc2ccccc2n1`, the z-score is -0.485 (inactive) in experiment [1]; 2.14 (inactive) in [3]; -0.0352 (inactive) in experiment [4]; -0.708 (inactive) in experiment [5]; 0.232 (inactive) in experiment [6]; -0.0653 in [7]. The z-score in experiment [8] was 0.724 (inactive); in experiment [9], 0.964 (inactive); in [10], 1.24. In experiment [2], this compound yielded a composite z-score of -0.28.
For the compound `Cn1cccc1C(O)C1C=CC2C(=O)NC(=O)C2N1Nc1ccc(Cl)cc1Cl` (stereo not given), the z-score in experiment [1] is -3.18 (inactive); in experiment [3], 2.16 (inactive); in [4], 1.35 (inactive); in experiment [5], 0.304 (inactive); in [6] it was 1.07 (inactive); in experiment [7], -1.42. In addition, the z-score in experiment [8] was -0.663 (inactive); in experiment [9], -3.85 (inactive); in experiment [10], -2.71. Further, the composite z-score in experiment [2] turned out to be 0.0981.
